Test results reported in PubChem BioAssay.
A number with no mark means an inactive call. Calls of active or inactive are those of the source.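 Rule for the calls, unless noted: active = mean inhibition over 43.08%, the solvent-only control mean plus 3 SD; inactive = the rest.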

Assays:
[1] = molecular target: Nuclear receptor coactivator 3 (Homo sapiens) (UniProt Q9Y6Q9); test: NCOA3 GAL4-fusion reporter inhibition – cell-based, luminescence, quadruplicate, confirmation (AID 588792); settings: HEK293 GAL4-SRC3 luciferase reporter, at 3.6 µM, active compounds read high;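 note: 0% = DMSO treated cells and 100% = gossypol at 36 µM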
[2] = tested on: transactivating tegument protein VP16 (Human herpesvirus 1), Gal4-VP16 luciferase reporter; test: repression of VP16-driven luciferase reporter – cell-based, luminescence, high throughput, counter-screen for SRC3 inhibitor project (AID 588794; in the data active = inhibition above about 30%); settings: mammalian cells, at 3.6 µM, active compounds read high
[3] = molecular target: Nuclear receptor coactivator 1 (Homo sapiens) (UniProt Q15788); test: NCOA1 GAL4-fusion reporter inhibition – cell-based, luminescence, quadruplicate, confirmation (AID 588820;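 active = mean inhibition above 46.68%, the untreated control wells mean plus 3 SD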;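 note: 0% = DMSO wells and 100% = gossypol 36 µM treated wells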); settings: HEK293 GAL4-SRC1 luciferase reporter, at 3.6 µM, active compounds read high
[4] = repression of VP16-driven luciferase reporter – cell-based, luminescence, high throughput, counter-screen for SRC1 inhibitor project (AID 588824; in the data active = inhibition above about 25%); settings: cell-based VP16 transactivation luciferase luminescence; at 3.6 µM; active compounds read high
[5] = StAR promoter reporter inhibitors, counter-screen for LRH-1 inverse agonist project, cell-based, luminescence, high throughput (AID 651611; in the data active = inhibition above about 28%); settings: StAR promoter luciferase reporter counterscreen, at 3.6 µM, active compounds read high
[6] = molecular target: Nuclear receptor subfamily 5 group A member 2 (Homo sapiens) (UniProt O00482); test: NR5A2 activity suppression in reporter cells – cell-based, luminescence, confirmation (AID 651613; in the data active = inhibition above about 42%;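 note: HEK293T cells co-transfected with LRH-1 and StAR promoter luciferase reporter; 0% = vehicle wells and 100% = parental cells lacking receptor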); settings: cell-based LRH-1 luciferase reporter, inverse agonism; at 3.6 µM; active compounds read high
[7] = molecular target: Steroidogenic factor 1 (Homo sapiens) (UniProt Q13285); test: inverse agonism at SF1 nuclear receptor – cell-based, luminescence, high throughput, counter-screen for LRH-1 inverse agonist project (AID 651614; in the data active = inhibition above about 44%;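 note: cells cotransfected with StAR promoter reporter and SF1 expression vector; 0% = vehicle on cells with receptor and 100% = vehicle on cells lacking receptor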); settings: cell-based SF1 luciferase reporter, at 3.6 µM, active compounds read high
[8] = compounds suppressing VP16-driven luciferase signal – cell-based, luminescence, high throughput, counter-screen for LRH-1 inverse agonist project (AID 651615; in the data active = inhibition above about 33%); settings: Gal4-VP16 luciferase reporter cells, at 3.6 µM, active compounds read high
[9] = tested on: transactivating tegument protein VP16 (Human herpesvirus 1); test: compounds suppressing VP16-driven luciferase signal – cell-based, luminescence, single concentration, counter-screen for SRC2 inhibitor project (AID 652007; in the data active = inhibition above about 36%); settings: cell-based VP16 transactivation luciferase reporter, at 8.9 µM, active compounds read high
[10] = molecular target: Nuclear receptor coactivator 2 (Homo sapiens) (UniProt Q15596); test: inhibition of GAL4-SRC2 driven luciferase expression – cell-based, luminescence, HEK293, triplicate, confirmation (AID 652008;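 active = mean inhibition above 46.5%, the solvent-only control mean plus 3 SD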;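 note: 0% = DMSO-treated cells and 100% = Gossypol at 36 µM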); settings: HEK293 GAL4-SRC2 luciferase reporter, at 8.9 µM, active compounds read high
Nuclear receptor coactivator 2 (Homo sapiens), sequence (Q15596 whole entry, looked up, the tested form may be a part): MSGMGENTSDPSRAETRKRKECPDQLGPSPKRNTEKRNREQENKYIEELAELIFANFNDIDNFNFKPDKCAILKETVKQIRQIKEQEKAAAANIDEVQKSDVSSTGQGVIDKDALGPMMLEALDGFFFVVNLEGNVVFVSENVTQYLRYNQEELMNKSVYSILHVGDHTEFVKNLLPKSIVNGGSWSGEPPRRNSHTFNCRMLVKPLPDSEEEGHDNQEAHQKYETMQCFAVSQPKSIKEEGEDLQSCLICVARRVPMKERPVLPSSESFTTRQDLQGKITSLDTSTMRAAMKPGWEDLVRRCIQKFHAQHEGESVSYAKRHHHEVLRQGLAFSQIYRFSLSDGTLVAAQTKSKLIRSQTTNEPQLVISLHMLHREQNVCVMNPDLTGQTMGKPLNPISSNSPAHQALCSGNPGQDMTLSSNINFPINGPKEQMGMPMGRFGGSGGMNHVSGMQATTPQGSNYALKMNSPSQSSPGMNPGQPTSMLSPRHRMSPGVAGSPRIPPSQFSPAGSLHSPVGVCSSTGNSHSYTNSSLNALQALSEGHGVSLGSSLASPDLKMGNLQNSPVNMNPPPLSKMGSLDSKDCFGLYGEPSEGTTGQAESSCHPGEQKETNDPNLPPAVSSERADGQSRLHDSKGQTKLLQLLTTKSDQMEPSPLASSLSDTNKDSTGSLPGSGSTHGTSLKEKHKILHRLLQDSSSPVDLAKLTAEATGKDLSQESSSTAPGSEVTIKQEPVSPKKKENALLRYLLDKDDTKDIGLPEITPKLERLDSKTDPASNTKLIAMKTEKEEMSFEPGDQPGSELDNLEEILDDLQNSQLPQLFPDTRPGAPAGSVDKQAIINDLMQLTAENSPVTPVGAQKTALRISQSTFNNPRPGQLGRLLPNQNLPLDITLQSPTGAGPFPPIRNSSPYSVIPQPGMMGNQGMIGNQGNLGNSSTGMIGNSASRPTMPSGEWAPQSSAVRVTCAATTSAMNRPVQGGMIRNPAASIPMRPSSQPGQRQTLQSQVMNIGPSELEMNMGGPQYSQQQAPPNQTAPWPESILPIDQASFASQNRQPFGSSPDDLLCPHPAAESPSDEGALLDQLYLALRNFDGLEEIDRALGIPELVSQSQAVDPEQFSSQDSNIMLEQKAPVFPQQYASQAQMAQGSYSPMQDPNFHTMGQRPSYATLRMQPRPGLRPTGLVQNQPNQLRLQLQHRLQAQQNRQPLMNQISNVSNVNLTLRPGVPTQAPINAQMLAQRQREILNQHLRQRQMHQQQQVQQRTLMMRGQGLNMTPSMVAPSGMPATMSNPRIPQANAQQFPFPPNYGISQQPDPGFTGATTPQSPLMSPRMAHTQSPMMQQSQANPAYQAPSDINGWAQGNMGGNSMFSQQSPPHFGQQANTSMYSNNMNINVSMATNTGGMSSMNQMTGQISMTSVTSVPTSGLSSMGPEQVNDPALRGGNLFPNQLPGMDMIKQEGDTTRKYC

Nuclear receptor coactivator 3 (Homo sapiens), sequence (Q9Y6Q9 whole entry, looked up, the tested form may be a part): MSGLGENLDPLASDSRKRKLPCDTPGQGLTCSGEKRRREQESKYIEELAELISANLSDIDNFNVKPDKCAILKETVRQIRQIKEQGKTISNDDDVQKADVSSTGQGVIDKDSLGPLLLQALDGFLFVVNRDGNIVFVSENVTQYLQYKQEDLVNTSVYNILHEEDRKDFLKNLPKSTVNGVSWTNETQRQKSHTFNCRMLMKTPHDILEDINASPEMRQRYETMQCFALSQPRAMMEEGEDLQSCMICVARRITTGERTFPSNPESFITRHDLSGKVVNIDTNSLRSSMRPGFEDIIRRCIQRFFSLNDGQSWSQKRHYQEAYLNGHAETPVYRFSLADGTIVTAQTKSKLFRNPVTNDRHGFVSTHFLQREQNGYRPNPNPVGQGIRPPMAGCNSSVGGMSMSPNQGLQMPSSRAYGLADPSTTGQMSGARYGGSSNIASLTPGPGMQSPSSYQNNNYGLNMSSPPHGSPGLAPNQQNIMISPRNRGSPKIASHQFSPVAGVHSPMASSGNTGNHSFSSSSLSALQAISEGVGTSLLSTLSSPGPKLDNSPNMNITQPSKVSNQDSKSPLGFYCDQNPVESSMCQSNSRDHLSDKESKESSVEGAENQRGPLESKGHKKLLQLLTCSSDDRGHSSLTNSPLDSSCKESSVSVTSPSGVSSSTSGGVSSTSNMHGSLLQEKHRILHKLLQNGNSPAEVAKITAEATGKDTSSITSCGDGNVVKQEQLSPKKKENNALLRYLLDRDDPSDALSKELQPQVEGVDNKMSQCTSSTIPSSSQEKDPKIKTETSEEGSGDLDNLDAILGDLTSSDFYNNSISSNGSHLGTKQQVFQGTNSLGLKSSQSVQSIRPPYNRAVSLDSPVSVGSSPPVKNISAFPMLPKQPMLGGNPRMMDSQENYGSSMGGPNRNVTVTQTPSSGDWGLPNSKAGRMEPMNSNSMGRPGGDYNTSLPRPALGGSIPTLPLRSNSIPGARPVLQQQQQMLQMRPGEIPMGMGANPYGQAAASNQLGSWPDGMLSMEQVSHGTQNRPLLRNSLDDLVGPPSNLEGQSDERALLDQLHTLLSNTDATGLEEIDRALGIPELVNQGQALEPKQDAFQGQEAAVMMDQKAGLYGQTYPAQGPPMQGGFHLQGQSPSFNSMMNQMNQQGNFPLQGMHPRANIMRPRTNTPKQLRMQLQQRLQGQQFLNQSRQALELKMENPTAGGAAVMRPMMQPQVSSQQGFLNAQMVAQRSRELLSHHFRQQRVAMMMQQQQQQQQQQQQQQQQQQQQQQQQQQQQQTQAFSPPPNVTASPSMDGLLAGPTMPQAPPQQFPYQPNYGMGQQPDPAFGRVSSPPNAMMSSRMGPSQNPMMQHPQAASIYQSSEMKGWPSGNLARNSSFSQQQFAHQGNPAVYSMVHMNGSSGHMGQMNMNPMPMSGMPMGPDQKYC
Nuclear receptor subfamily 5 group A member 2 (Homo sapiens), sequence (O00482 whole entry, looked up): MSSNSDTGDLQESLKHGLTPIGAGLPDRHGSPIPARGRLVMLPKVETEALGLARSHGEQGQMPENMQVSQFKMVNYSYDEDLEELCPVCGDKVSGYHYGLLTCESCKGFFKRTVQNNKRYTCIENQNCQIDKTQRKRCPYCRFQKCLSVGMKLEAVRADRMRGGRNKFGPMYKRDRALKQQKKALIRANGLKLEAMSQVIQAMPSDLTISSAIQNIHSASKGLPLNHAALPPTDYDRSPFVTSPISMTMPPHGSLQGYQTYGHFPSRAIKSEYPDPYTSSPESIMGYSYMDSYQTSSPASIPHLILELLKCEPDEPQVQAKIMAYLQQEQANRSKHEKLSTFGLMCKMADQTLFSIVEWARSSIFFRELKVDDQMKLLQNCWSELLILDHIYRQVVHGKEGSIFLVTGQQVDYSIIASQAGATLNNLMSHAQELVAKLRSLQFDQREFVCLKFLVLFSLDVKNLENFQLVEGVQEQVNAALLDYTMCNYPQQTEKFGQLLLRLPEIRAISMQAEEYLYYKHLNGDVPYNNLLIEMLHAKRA
Nuclear receptor coactivator 1 (Homo sapiens), sequence (Q15788 whole entry, looked up, the tested form may be a part): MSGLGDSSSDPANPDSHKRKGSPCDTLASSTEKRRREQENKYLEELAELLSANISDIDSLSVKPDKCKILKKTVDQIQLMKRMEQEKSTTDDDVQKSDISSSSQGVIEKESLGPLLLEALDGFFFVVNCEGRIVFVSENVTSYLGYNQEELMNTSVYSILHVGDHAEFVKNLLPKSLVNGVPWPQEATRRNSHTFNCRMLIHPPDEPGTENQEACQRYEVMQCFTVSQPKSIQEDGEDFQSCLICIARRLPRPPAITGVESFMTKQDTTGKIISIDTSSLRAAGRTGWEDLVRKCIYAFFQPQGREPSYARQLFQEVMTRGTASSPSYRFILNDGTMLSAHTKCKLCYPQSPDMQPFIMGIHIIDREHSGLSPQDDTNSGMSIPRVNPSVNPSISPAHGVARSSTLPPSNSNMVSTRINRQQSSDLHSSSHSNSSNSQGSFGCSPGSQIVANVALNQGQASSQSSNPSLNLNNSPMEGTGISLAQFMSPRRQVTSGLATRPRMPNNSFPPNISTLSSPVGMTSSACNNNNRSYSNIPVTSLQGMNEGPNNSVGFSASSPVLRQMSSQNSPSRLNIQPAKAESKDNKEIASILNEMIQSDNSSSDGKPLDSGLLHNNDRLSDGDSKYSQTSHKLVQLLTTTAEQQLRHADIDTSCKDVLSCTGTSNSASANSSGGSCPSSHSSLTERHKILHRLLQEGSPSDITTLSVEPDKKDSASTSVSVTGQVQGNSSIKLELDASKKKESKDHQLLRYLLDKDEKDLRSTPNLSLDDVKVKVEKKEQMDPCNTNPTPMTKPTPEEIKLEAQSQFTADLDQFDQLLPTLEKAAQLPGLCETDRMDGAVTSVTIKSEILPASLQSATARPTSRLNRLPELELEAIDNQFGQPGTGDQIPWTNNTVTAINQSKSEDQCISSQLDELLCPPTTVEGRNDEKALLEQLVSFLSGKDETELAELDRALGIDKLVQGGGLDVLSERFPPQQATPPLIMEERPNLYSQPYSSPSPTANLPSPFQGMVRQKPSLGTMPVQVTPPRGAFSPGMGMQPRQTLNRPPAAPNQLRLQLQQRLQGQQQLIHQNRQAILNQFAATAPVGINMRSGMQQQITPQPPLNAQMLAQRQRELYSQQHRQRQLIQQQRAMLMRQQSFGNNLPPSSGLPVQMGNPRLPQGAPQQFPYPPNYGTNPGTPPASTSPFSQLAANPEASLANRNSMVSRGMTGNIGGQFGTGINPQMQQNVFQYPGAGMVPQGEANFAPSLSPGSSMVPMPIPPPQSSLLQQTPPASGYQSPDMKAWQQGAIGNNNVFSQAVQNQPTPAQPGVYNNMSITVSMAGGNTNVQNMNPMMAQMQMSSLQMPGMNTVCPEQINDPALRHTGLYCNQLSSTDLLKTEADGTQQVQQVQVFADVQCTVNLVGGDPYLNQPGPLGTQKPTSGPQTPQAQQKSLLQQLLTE

## CC(C)(C)c1ccc(C(=O)Nc2sc3c(c2C(=O)O)CCC3)cc1
[1]
  inhibition: 48.4% (active)
[2]
  inhibition: 73% (active)
[3]
  inhibition: 42.3%
[4]
  inhibition: 73.4% (active)
[5]
  inhibition: 77.2% (active)
[6]
  inhibition: 95.7% (active)
[7]
  inhibition: 90.7% (active)
[8]
  inhibition: 77.3% (active)
[9]
  inhibition: 8.37%
[10]
  inhibition: 10.1%

## CC1OC2CC(=O)OC2C2=C1C(=O)c1c(O)cccc1C2=O (stereo not given)
[1]
  inhibition: 97.6% (active)
[2]
  inhibition: 95.2% (active)
[3]
  inhibition: 97.5% (active)
[4]
  inhibition: 95.2% (active)
[5]
  inhibition: 96.8% (active)
[6]
  inhibition: 110% (active)
[7]
  inhibition: 98.2% (active)
[8]
  inhibition: 96.8% (active)
[9]
  inhibition: 98.9% (active)
[10]
  inhibition: 99.7% (active)

## O=C(CN1C(=O)c2ccccc2S1(=O)=O)c1ccc(Cl)cc1Cl
[1]
  inhibition: 65.8% (active)
[2]
  inhibition: 71.5% (active)
[3]
  inhibition: 8.08%
[4]
  inhibition: 62.5% (active)
[5]
  inhibition: 67.9% (active)
[6]
  inhibition: 55.3% (active)
[7]
  inhibition: 73% (active)
[8]
  inhibition: 57.4% (active)
[9]
  inhibition: 81.2% (active)
[10]
  inhibition: 83.7% (active)

## CC(O)CC(=O)OC[C@]12CC[C@H]3[C@@](C)(CC[C@H]4C(C)(C)CCC[C@]34C)[C@@H]1CC(C1=CC(=O)OC1O)O2 (stereo not given in full)
[1]
  inhibition: 30.2%
[2]
  inhibition: 53.4% (active)
[3]
  inhibition: 31%
[4]
  inhibition: 43.4% (active)
[5]
  inhibition: 51.2% (active)
[6]
  inhibition: 76.6% (active)
[7]
  inhibition: 80.5% (active)
[8]
  inhibition: 75.2% (active)
[9]
  inhibition: 50.6% (active)
[10]
  inhibition: -41%

## CNc1cccnc1C=NNC(N)=S
[1]
  inhibition: 71.3% (active)
[2]
  inhibition: 40.5% (active)
[3]
  inhibition: 58.5% (active)
[4]
  inhibition: 17.9%
[5]
  inhibition: 25.3%
[6]
  inhibition: 57.8% (active)
[7]
  inhibition: 52.1% (active)
[8]
  inhibition: 30.4%
[9]
  inhibition: -4.08%
[10]
  inhibition: 9.84%

## COc1ccc(/C=C2\SC(=O)N(CCCC(=O)Nc3cc(Cl)ccc3C(=O)O)C2=O)cc1
[1]
  inhibition: 86.5% (active)
[2]
  inhibition: 77% (active)
[3]
  inhibition: 75.5% (active)
[4]
  inhibition: 70.3% (active)
[5]
  inhibition: 83.7% (active)
[6]
  inhibition: 94% (active)
[7]
  inhibition: 82% (active)
[8]
  inhibition: 75.7% (active)
[9]
  inhibition: 93.9% (active)
[10]
  inhibition: 97.8% (active)

## Cc1cccc(-n2ncc3c(N(C)C4CCCCC4)ncnc32)c1
[1]
  inhibition: 72.9% (active)
[2]
  inhibition: 64.4% (active)
[3]
  inhibition: 28.5%
[4]
  inhibition: 46.4% (active)
[5]
  inhibition: 60.6% (active)
[6]
  inhibition: 11.5%
[7]
  inhibition: 52.7% (active)
[8]
  inhibition: 29%
[9]
  inhibition: 52.5% (active)
[10]
  inhibition: 83% (active)

## COc1ccc(CC2C(=O)NC(C)C(=O)N(C)C3Cc4ccc(cc4)Oc4cc(ccc4O)CC(C(=O)NC(C)C(=O)NC(C)C(=O)N2C)N(C)C3=O)cc1 (stereo not given)
[1]
  inhibition: 97.6% (active)
[2]
  inhibition: 96.4% (active)
[3]
  inhibition: 90.6% (active)
[4]
  inhibition: 95% (active)
[5]
  inhibition: 96% (active)
[6]
  inhibition: 110% (active)
[7]
  inhibition: 98.6% (active)
[8]
  inhibition: 97.2% (active)
[9]
  inhibition: 82.2% (active)
[10]
  inhibition: 76.9% (active)

## O=C(CCC1CCCC1)Nc1ccc(C(=O)NCc2cccnc2)cc1
[1]
  inhibition: 88.5% (active)
[2]
  inhibition: 43.3% (active)
[3]
  inhibition: 62.4% (active)
[4]
  inhibition: 24.4%
[5]
  inhibition: 88% (active)
[6]
  inhibition: 98.7% (active)
[7]
  inhibition: 94.8% (active)
[8]
  inhibition: 66.9% (active)
[9]
  inhibition: -5.72%
[10]
  inhibition: 48.6% (active)

## COc1cccc2c1C(=O)c1c(O)c3c(c(O)c1C2=O)CC(O)(C(C)=O)CC3OC1CC(N(C)C)C(O)C(C)O1 (stereo not given)
[1]
  inhibition: 94.2% (active)
[2]
  inhibition: 95.8% (active)
[3]
  inhibition: 73.9% (active)
[4]
  inhibition: 95.3% (active)
[5]
  inhibition: 80% (active)
[6]
  inhibition: 104% (active)
[7]
  inhibition: 94.5% (active)
[8]
  inhibition: 96.3% (active)
[9]
  inhibition: 29.4%
[10]
  inhibition: 45.5%

## CCCNC1=C(N(C(C)=O)c2cccc(F)c2)C(=O)c2ccccc2C1=O
[1]
  inhibition: 49.9% (active)
[2]
  inhibition: 65.3% (active)
[3]
  inhibition: 58.6% (active)
[4]
  inhibition: 67.2% (active)
[5]
  inhibition: 68.9% (active)
[6]
  inhibition: 68.8% (active)
[7]
  inhibition: 88% (active)
[8]
  inhibition: 69.2% (active)
[9]
  inhibition: 24.1%
[10]
  inhibition: 34.3%

## O=C(CC1CS(=O)(=O)CC1CC(=O)Nc1ccc2c(c1)OCCO2)Nc1ccc2c(c1)OCCO2 (stereo not given)
[1]
  inhibition: 37.1%
[2]
  inhibition: -5.19%
[3]
  inhibition: -14.1%
[4]
  inhibition: -21.8%
[5]
  inhibition: -26.2%
[6]
  inhibition: -91.7%
[7]
  inhibition: -43.4%
[8]
  inhibition: -53.8%
[9]
  inhibition: 46.5% (active)
[10]
  inhibition: 57% (active)

## Cc1ccc(C(=O)N/N=C/c2c(O)ccc3ccccc23)cn1
[1]
  inhibition: 65.9% (active)
[2]
  inhibition: 62.9% (active)
[3]
  inhibition: 58.7% (active)
[4]
  inhibition: 75.4% (active)
[5]
  inhibition: 84.8% (active)
[6]
  inhibition: 102% (active)
[7]
  inhibition: 89.9% (active)
[8]
  inhibition: 83.8% (active)
[9]
  inhibition: -4.97%
[10]
  inhibition: 33.4%
